Screens deposited in PubChem by National Center for Advancing Translational Sciences (NCATS).
HepG2 viability = counter-screen for TGF-b inhibitors: cytotoxicity in HepG2 cells; HepG2 CAGA-GFP viability, ATP luminescence, 18 h; Potency, µM (top dose mostly 46.1 µM), for the others: top-dose activity change, negative = cytotoxicity, actives largely listed as cytotoxic; hit rate 0.76% among 410,000; AID 588856
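HepG2 CAGA-GFP cells (1000/well, DMEM with 1% FBS) received compound, then TGF-beta at 500 pg/mL final, and were incubated 18 hours at 37 degrees C. Viability was read by CellTiter-Glo luminescence. Media-only wells were set as complete cell-killing and DMSO as no toxicity.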
HT1080 IDH1KD tx = kills HT-1080 cells with IDH1 knockdown | HT-1080 IDH1 knockdown viability, ATP luminescence, 48 h | Potency, µM (titrated, usually from 46.1 µM), for the others: at the highest dose activity, negative = toxicity, most hits filed as cytotoxic | hit rate 2% among 360,000;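 note: 0% = DMSO wells and -100% = cell-free medium wells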
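Luminescent ATP read-out (CellTiter-Glo, 10 min at room temperature) after 48 h compound exposure at 37 °C gave viability of IDH1-knockdown HT-1080 cells. Activity was normalised to DMSO and cell-free wells, then fitted as concentration-response curves.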
HT1080-NT tox = kills 2HG-producing HT-1080-NT fibrosarcoma cells; HT-1080-NT fibrosarcoma viability, CellTiter-Glo ATP luminescence, 48 h; Potency, µM (doses to about 46.1 µM), for the others: top-dose activity, negative = less viability, most hits filed as cytotoxic; hit rate 1.6% among 360,000; AID 686970;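 note: NT is the 2HG producing partner of a matched IDH1 knockdown line; 0% = DMSO-treated cells and -100% = media-only wells without cells; nearly all actives have a fitted effect of over 55% in size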
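Luminescent CellTiter-Glo readout after 48 hours of compound exposure at 37 degrees C defined viability of HT-1080-NT cells. Activity was normalized to DMSO wells and cell-free media wells; concentration-response curves were fitted and assigned curve classes.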
TGFb inhibitor = inhibitors of TGF-b signaling. HepG2 CAGA-GFP TGF-b/SMAD3 reporter, GFP fluorescence, 18 h; TGF-beta stimulated, 500 pg/mL final. Potency, µM (top dose mostly 46.1 µM), inactives show at the highest dose activity, negative = inhibition, most hits filed as inhibitors. hit rate 1.2% among 410,000. AID 588855; note: % is set by controls: 0 for no effect and ±100 for the full control effect; nearly all actives have a fitted effect of over 65% in size
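HEPG2 CAGA-GFP cells (1000/well, DMEM with 1% FBS) were pre-incubated 2 h at 37 degrees C, given compound by pin tool, then stimulated with TGF-beta at 500 pg/mL final for 18 h before per-cell GFP fluorescence imaging.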
S2 tox = reduces viability in counter-screen for ATXN expression inhibitors. hit rate 0.49% among 400,000. Potency, µM (titrated, usually from 56.7 µM), most hits filed as cytotoxic. S2 cells (HEK-293 line with an ATXN2-luciferase reporter) viability, CellTiter-Fluor protease fluorescence, 24 h; note: nearly all actives have a fitted effect of over 40% in size
ATXN2 expr inh = inhibitors of ATXN2 expression; Potency, µM (top dose mostly 57 µM), for inactives: at the highest dose activity change, negative = inhibition, hits mostly inhibitors; HEK-293 ATXN2-luciferase reporter, luminescence, 24 h; hit rate 0.72% among 360,000; AID 1745845; note: % is set by controls: 0 for no effect and ±100 for the full control effect; nearly all actives have a fitted effect of over 55% in size
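ATXN2-luciferase reporter cells (luciferase flanked by upstream and downstream ATXN2 gene portions) were treated 24 h at 37 °C with compounds at up to 57 uM. SteadyGlo luminescence gave expression; GF-AFC fluorescence gave viability.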
* hit, by the source's call. The list is not random: actives were taken first. Their share in the collection is about 3.8%. Calls come from the whole dose curve; as a rule, active = well fitted curve in the direction sought with a large enough effect; inconclusive = small, poorly fitted or top-dose-only effect, or another doubt; inactive = no such curve, though single readings can be large; an effect the other way counts as inactive or inconclusive. Potency is the fitted concentration of half-maximal effect.

O=C(Cc1ccc(OCCc2ccccc2)cc1)NO was read as HepG2 viability -37.4% and TGFb inhibitor -10.0%.
Screening Cc1ccc(-n2[nH]c(C)c(C=NCc3ccncc3)c2=O)cc1 returned HepG2 viability -109.3%, HT1080 IDH1KD tx inconclusive, HT1080-NT tox inconclusive, TGFb inhibitor -9.0%, S2 tox inactive and ATXN2 expr inh 28.9%.
Screening Cc1cccc(N2CCN(S(=O)(=O)c3ccc4c(c3)C(C)(C)C(=O)N4C)CC2)c1C returned HepG2 viability -23.5%, HT1080 IDH1KD tx -3.7%, HT1080-NT tox -5.5%, TGFb inhibitor -25.3%, S2 tox inactive and ATXN2 expr inh inconclusive.
For Cc1ccc(Cn2nc(C)c(NC(=O)c3cc(-c4ccc5c(c4)OCO5)on3)c2C)cc1 the results were HepG2 viability 11.2µM*, HT1080 IDH1KD tx inconclusive, HT1080-NT tox 8.91µM*, TGFb inhibitor -21.2%, S2 tox inconclusive and ATXN2 expr inh inconclusive.
For CCCCn1c(NCc2ccc(N(C)C)cc2)nc2ccccc21 the results were HepG2 viability -34.8%, HT1080 IDH1KD tx -19.3%, HT1080-NT tox -3.0%, TGFb inhibitor 15.8µM*, S2 tox inconclusive and ATXN2 expr inh inconclusive.
CC(C)c1ccc(NC(=O)CSC2=Nc3ccccc3C3=NC(CC(=O)NC4CCCCC4)C(=O)N23)cc1 (stereo not drawn) was read as HepG2 viability 12.6µM* and TGFb inhibitor inconclusive.
CN(C)CCNC(=O)c1cc2c(s1)-c1ccc(Cl)cc1SC2 was read as HepG2 viability 11.2µM*, HT1080 IDH1KD tx inconclusive, HT1080-NT tox inconclusive, TGFb inhibitor 11.2µM* and S2 tox inconclusive.
For O=C(CSc1nnc(CNC(=O)C23CC4CC(CC(C4)C2)C3)n1-c1ccc(F)cc1)Nc1ccc(F)cc1 the results were HepG2 viability -15.0%, HT1080 IDH1KD tx -23.7%, HT1080-NT tox -15.6%, TGFb inhibitor inconclusive, S2 tox inactive and ATXN2 expr inh 0.0%.
`CCN1CCN(c2nc(-c3ccccn3)nc3ccccc23)CC1` gave HepG2 viability 2.7%, HT1080 IDH1KD tx 10µM*, HT1080-NT tox 8.91µM*, TGFb inhibitor -15.8%, S2 tox inactive and ATXN2 expr inh inconclusive.
For CN(Cc1ccccc1)C(=O)c1ccc(CSc2nc3cccnc3n2Cc2ccccc2)cc1 the results were HepG2 viability -74.4%, TGFb inhibitor 20µM*, S2 tox inconclusive and ATXN2 expr inh -13.6%.
`COc1ccc(C(=O)N(Cc2ccccc2)Cc2ccc(OC)c(COc3ccc(NC(C)=O)cc3)c2)cc1` gave HT1080 IDH1KD tx -3.1% and HT1080-NT tox 0.1%.
`COc1ccc(-c2onc(C)c2C)cc1S(=O)(=O)NCc1ccc(C)o1` gave HepG2 viability -7.6% and TGFb inhibitor -3.6%.
C=C1C(=O)O[C@H]2[C@H]1[C@H](OC(=O)/C(C)=C\C)C[C@]1(CO1)[C@@H]1[C@H](OC(C)=O)C=C(C)[C@]21O was read as HepG2 viability 0.4%, HT1080 IDH1KD tx inconclusive, HT1080-NT tox 4.9%, TGFb inhibitor inconclusive, S2 tox inconclusive and ATXN2 expr inh 3.8%.
`COC(=O)c1ccc(NC(=O)CC2Nc3cc(C)c(C)cc3NC2=O)cc1` (stereo not drawn) gave HepG2 viability -98.3% and TGFb inhibitor inconclusive.
`CC1=CC(=O)C(C(C)C)=C/C1=N/OS(=O)(=O)c1ccccc1` gave HepG2 viability -98.6%, HT1080 IDH1KD tx 5.8µM*, HT1080-NT tox 8.2µM*, TGFb inhibitor 5.01µM* and S2 tox 3.16µM*.
Screening CC1(C)CC(NC(=O)c2sc3cc(Cl)ccc3c2Cl)CC(C)(C)N1 returned HepG2 viability -36.0%, HT1080 IDH1KD tx 11.6µM*, HT1080-NT tox 14.6µM*, TGFb inhibitor 25.2% and ATXN2 expr inh -23.3%.
Screening Cn1c(-c2ccccc2)c(C(=O)CCl)c2ccccc21 returned HepG2 viability -55.4%, HT1080 IDH1KD tx 10.3µM*, HT1080-NT tox 14.6µM*, TGFb inhibitor inconclusive, S2 tox 7.52µM* and ATXN2 expr inh inconclusive.
For CC(C)c1nc2cccnc2n1C1CCN(C(=O)Cn2cccn2)CC1 the results were S2 tox inactive.
Screening CC(=O)NC(CS)C(=O)O (stereo not drawn) returned ATXN2 expr inh 5.9%.
`CCOc1cc(/C=C2\COc3ccccc3C2=O)ccc1OCC(=O)N(C)C` gave HepG2 viability -80.5%, HT1080 IDH1KD tx 23.1µM*, HT1080-NT tox 25.9µM*, TGFb inhibitor inconclusive, S2 tox inactive and ATXN2 expr inh -26.8%.
For Cc1cc(N)n2ncc(-c3ccccc3)c2n1 the results were HepG2 viability -16.1%, HT1080 IDH1KD tx -11.2%, HT1080-NT tox -10.2%, TGFb inhibitor -13.1%, S2 tox inactive and ATXN2 expr inh 87.0%.
Screening O=Cc1ccc(/C=C2\C=Cc3ccccc32)cc1 returned HepG2 viability -62.4% and TGFb inhibitor 3.55µM*.
O=C(c1cscn1)N1CCOc2ccc(CN3CCC(Oc4cccnc4)CC3)cc2C1 was read as S2 tox inactive.
CCc1ccc(C(O)c2ncc(-c3cccc(C(F)(F)F)c3)[nH]2)cc1 (stereo not drawn) was read as HepG2 viability -112.6%, HT1080 IDH1KD tx inconclusive, HT1080-NT tox 23.1µM*, TGFb inhibitor inconclusive, S2 tox inactive and ATXN2 expr inh inconclusive.
For CC(C)C(=O)NNS(=O)(=O)c1ccccc1[N+](=O)[O-] the results were HepG2 viability 15.8µM*, HT1080 IDH1KD tx 3.6%, HT1080-NT tox 15.1%, TGFb inhibitor -3.2%, S2 tox inactive and ATXN2 expr inh -2.1%.
